This is a sample that favours compounds with a hit; in the whole collection about 8.2% have one here.
MCF10A rereplic – induces DNA re-replication in MCF 10a normal breast cells; MCF 10A DNA re-replication, Hoechst nuclear intensity, 48 h; Potency, µM (titrated, usually from 46.1 µM), inactives show at the top dose activity, positive = re-replication, actives largely listed as activators; actives 2.9% (n = 350,000); AID 624296; note: % of control where 0% means no effect; nearly all actives have a fitted effect of over 50% in size
ELG1 repair inh – inhibitors of ELG1-dependent DNA repair in HEK293T cells | actives 2.3% (n = 330,000) | HEK293T ELG1-luciferase reporter, luminescence, 16 h; DNA damage induced by 5-fluorouridine | Potency, µM (series often up to 46.1 µM), for the others: at the highest dose activity change, negative = inhibition, most hits filed as inhibitors; note: % is set by controls: 0 for no effect and ±100 for the full control effect; nearly all actives have a fitted effect of over 55% in size
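5-Fluorouridine DNA damage + compound/DMSO, 2,000 cells/well, 16 h, 37 °C/5% CO2. ONE-Glo, 30 min RT, luminescence. Readout = decrease in reporter signal.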
KB-V1 cytotox – kills drug-selected multidrug resistant KB-V1 cells; AID 1347076; Potency, µM (highest dose often 46.1 µM), most hits filed as cytotoxic; KB-V1 MDR cells viability, CellTiter-Glo, 72 h; actives 3.4% (n = 400,000); note: % is set by controls: 0 for no effect and ±100 for the full control effect; nearly all actives have a fitted effect of over 60% in size
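Cytotoxicity via CellTiter-Glo luminescence after 72 h compound exposure at 37 degrees C. Cells: drug-selected KB-V1 line, DMEM phenol-red free plus 10% FBS. Compounds tested at multiple concentrations; normalized data fitted to concentration-effect curves.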
KB-3-1 cytotox – kills parental KB-3-1 adenocarcinoma cells; actives 1.4% (n = 400,000); KB-3-1 viability, CellTiter-Glo ATP luminescence, 72 h; Potency, µM (titrated, usually from 46.1 µM), actives largely listed as cytotoxic; note: % is set by controls: 0 for no effect and ±100 for the full control effect; nearly all actives have a fitted effect of over 60% in size
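Using CellTiter-Glo luminescence, growth of non-resistant KB-3-1 adenocarcinoma cells is assessed 72 h after pin-tool compound addition at 37 °C. Normalized responses across the concentration series yield fitted curves.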
SW480 rerep – induces DNA re-replication in SW480 colon adenocarcinoma cells. SW480 DNA re-replication, Hoechst DNA content imaging, 48 h. Potency, µM (series often up to 46.1 µM), for the others: at the top dose re-replication activation, hits mostly activators. actives 1.8% (n = 340,000); note: % of control where 0% means no effect; nearly all actives have a fitted effect of over 55% in size
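Hoechst fluorescence of nuclei (405 nm excitation, 500-530 nm emission) measured by plate-scanning imager after 48 hr compound exposure at 37 C; re-replication scored as increased number of nuclei with elevated intensity.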
* marks the source's active call; other numbers are inactive results; i = inactive; u = inconclusive; x = no result given; [ ] = remark or other dose. Calls come from the whole dose curve; as a rule, active = well fitted curve in the direction sought with a large enough effect; inconclusive = small, poorly fitted or top-dose-only effect, or another doubt; inactive = no such curve, though single readings can be large; an effect the other way counts as inactive or inconclusive. Potency is the fitted concentration of half-maximal effect.

SMILES	MCF10A rereplic	ELG1 repair inh	KB-V1 cytotox	KB-3-1 cytotox	SW480 rerep
CC(=O)c1cccc(NC(=O)c2ccc(N(Cc3ccccc3C)S(C)(=O)=O)cc2)c1	u	26µM*	i	u	22%
CC(NC(=O)C(=O)Nc1c2c(nn1-c1ccc(F)cc1)CSC2)c1ccccc1 (stereo not drawn)	x	x	i	i	x
Cn1c(SCC(=O)NCC2CCCO2)nc2c([nH]c3ccccc32)c1=O (stereo not drawn)	3%	u	u	i	-4%
CCc1ccc(-c2cc(C)no2)cc1S(=O)(=O)N1CCN(c2cccc(Cl)c2)CC1	x	x	u	3.7µM*	x
CSc1ccccc1NC(=O)CN1CCN(S(=O)(=O)c2ccccc2[N+](=O)[O-])CC1	21%	u	3.7µM*	i	-7%
CC(C)CNC(=S)NNC(=O)c1csc2c1CCCC2	-6%	-16%	i	i	0%
Nc1cc(=O)[nH]c(SCC(=O)N2N=C(c3ccc(Cl)cc3)CC2c2ccco2)n1 (stereo not drawn)	u	-5%	i	i	2%
Cc1nn(-c2ccccc2)c2sc(C(=O)NNC(=O)COc3cccc4ccccc34)cc12	23µM*	-12%	18µM*	u	u
COc1nc(NCCc2ccc(OC)c(OC)c2)nc(OC)n1	-2%	x	i	i	-5%
Clc1cccc(Cl)c1COn1nnc2ccccc21	u	u	u	i	u
C/C(=N\NC(=O)C(c1ccccc1)c1ccccc1)c1ccccn1	u	-24%	i	13µM*	-37%
O=C(N/N=C/C(Cl)=C/c1ccc([N+](=O)[O-])cc1)C(=O)Nc1ccc(C(=O)O)cc1	u	32%	i	i	u
C=CCCC(=O)Nc1nc(C)c(-c2csc(Nc3cc(OC)ccc3OC)n2)s1	u	7.3µM*	i	u	23µM*
c1ccc(-c2csc3ncnc(NCC4COc5ccccc5O4)c23)cc1 (stereo not drawn)	26µM*	u	23µM*	1.6µM*	2%
O=C(CSc1ccccc1)NCC1(N2CCOCC2)CCCCC1	-2%	u	i	i	-14%
COc1ccc([C@H]2CC(=O)C=C(c3cc(OC)ccc3OC)C2)cc1	u	u	23µM*	16µM*	u
Cc1ccc(S(=O)(=O)N2CCN(C(=O)c3cc4c(C)nn(-c5ccccc5)c4s3)CC2)cc1	u	10µM*	i	i	-14%
Cc1c(Cc2ccccc2)c(=O)n2c([nH]c3ccccc32)c1C#N	14%	2.3µM*	13µM*	u	-16%
Cc1ccc(N(CN2CCCC2=O)C(=O)c2ccc(C)c(C)c2)cc1	5%	-4%	8.2µM*	i	-8%
Cc1ccc(COc2ccc(-c3nnco3)cc2)cc1	-3%	u	i	i	-1%
CCOC(=O)Cn1c(=NC(=O)c2cc(-c3cccs3)nc3ccccc23)sc2cc(S(N)(=O)=O)ccc21	8.2µM*	u	i	i	u
CC12C(=O)N(c3nccs3)C(=O)C1(C)C1CCC2O1 (stereo not drawn)	4%	x	i	i	u
Cc1ccc(NC(=O)c2cc(N3C(=O)CCC3=O)ccc2N2CCOCC2)cc1	-2%	-3%	i	i	-1%
O=C(CNc1ccc2c(c1)OCO2)N/N=C\c1cn(Cc2ccc(F)cc2)c2ccccc12	21µM*	u	x	x	-2%
O=C(NC1=NCCS1)c1ccc(Cl)c(S(=O)(=O)N2CCc3ccccc32)c1	u	u	13µM*	u	-11%
SMILES	MCF10A rereplic	ELG1 repair inh	KB-V1 cytotox	KB-3-1 cytotox	SW480 rerep
CCOC(=O)N1CCN(S(=O)(=O)c2ccc(OCC)cc2)CC1	-1%	0%	16µM*	i	-2%
O=C(Cc1ccccc1)Nc1ccc(NC(=O)C2CC2)nc1	5%	8%	i	i	-1%
CCC(C)c1ccccc1NC(=O)COC(=O)C1=NN(c2ccccc2)C(=O)CC1 (stereo not drawn)	-9%	u	x	x	-2%
COc1cccc(-c2nn(C)c3sc(C(=O)NCCCN(C)Cc4ccccc4)cc23)c1	u	-18%	i	u	16µM*
c1ccc2c(N3CCCCC3)nc(N3CCCC3)nc2c1	6%	u	16µM*	i	2%
CN(CCOc1ccc(Cl)cc1)C(=O)c1cc(-c2ccco2)nc2ccccc12	u	u	16µM*	i	-28%
CC(C)CC(NS(=O)(=O)OCC(Cl)(Cl)Cl)c1ccccc1 (stereo not drawn)	u	-10%	23µM*	i	-1%
CCC(CC)CN1CCC(CN2CCNC(=O)C2=O)CC1	2.1µM*	x	i	i	-1%
COc1ccc(O)c(C(=O)c2cc(C(=O)NCCc3ccccc3)c(=O)n(CCc3ccccc3)c2)c1	6%	u	2.1µM*	i	1%
O=C1S/C(=C\c2ccc(O)c([N+](=O)[O-])c2)C(=O)N1c1ccccc1Cl	1.6µM*	u	i	i	-70%
O=C(CSc1nc2ccc(Cl)cc2[nH]1)NCCc1ccccc1	u	-26%	16µM*	i	-97%
CCCc1[nH]n(-c2ccc(F)cc2)c(=O)c1C=Nc1cccc(F)c1	u	-20%	u	5.8µM*	u
COCCNC(=O)/C(C#N)=C/c1cccc(/C=C(\C#N)C(=O)NCCOC)c1	21µM*	21µM*	i	u	u
O=C(NCCN1CCCC(O)C1)c1cc(COc2cccc(C(F)(F)F)c2)on1 (stereo not drawn)	x	x	i	i	x
CC1(C(=O)NS(=O)(=O)Cc2cccc(Cl)c2)CCN1C(=O)c1cccc(F)c1 (stereo not drawn)	x	x	i	i	x
CC(=O)c1cccc(-n2c(=O)c3c4c(sc3n(CC(=O)c3ccc(Cl)cc3)c2=O)CN(C(C)=O)CC4)c1	x	x	u	i	x
COc1ccc(CNS(=O)(=O)c2ccc(-c3cc(C)no3)cc2)cc1	4%	-1%	i	i	u
Cc1cc(C)n(-c2nc3ccccc3nc2N2CCN(c3cccc(C(F)(F)F)c3)CC2)n1	x	x	i	i	x
CSCCC(c1nc2ccccc2[nH]1)n1c(-c2ccc3ncccc3c2)nc2ccccc21 (stereo not drawn)	x	x	i	i	x
Cc1ccccc1Oc1nc2c(C)cccn2c(=O)c1/C=C(\C#N)C(=O)Nc1c(C)n(C)n(-c2ccccc2)c1=O	21µM*	-2%	u	i	u
